Measurements: PubChem BioAssay (NCATS)
Records with an inconclusive call do not appear. Activity calls are given as the source filed them. Calls follow the shape of the dose curve; as a rule, active = well fitted inhibition curve with a large enough effect; inconclusive = small, poorly fitted or top-dose-only effect; inactive = no such curve, though single readings can be large or run the other way. Non-standard residues stand in square brackets, D forms with d. Residues, ends and D or L forms follow the SMILES beside them. *: point of attachment. Benzoyl(4-tBu) = CC(C)(C)c1ccc(C(=O)*)cc1; Lys(Et2) = CCN(CC)CCCC[C@H](N)C(=O)O

Assay: BET inhibitor-based combinations targeting novel dependencies in MECOM-rearranged (r) AML: HNT-34 cell line (AID 2202234); also: nearly all actives have a fitted effect of over 35% in size;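 as to viability (% of control): plate controls were vehicle wells for no effect and cell-free wells for full effect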
Settings: HNT-34 AML viability, CellTiter-Glo luminescence, 48 h; series mostly up to 46 µM; viability (% of control): at the top concentration
Text: Ecotropic viral insertion site 1 (EVI1) is located on chromosome 3q26.2 as part of the MECOM (MDS and EVI1 complex) locus. Under normal hematopoiesis, EVI1 is a regulator of hematopoietic stem cell maintenance and self-renewal and EVI1 levels decrease as the cells differentiate. In approximately 5-10% of de novo acute myeloid leukemia (AML) EVI1 is aberrantly expressed, including Chromosomal inv(3)(q21;q26.2) or t(3;3)(q21;q26.2) alterations (MECOM-r) that account for about 50% of AML with EVI1 overexpression 31. AMLs with high levels of EVI1 have a poor prognosis and an overall survival time averaging between 10-14 months. EVI1 overexpression confers resistance in leukemia cells, highlighting the need to develop new targeted therapies for EVI1 overexpressing AMLs. Here, we performed an unbiased chemical drug screening by evaluating the single agent activity of a collection of 2,480 oncology-focused, approved and investigational drugs (NCATS Mechanism Interrogation Plates, MIPE v5.0) against a panel of seven AML cell lines. These included four MECOM-r cell-lines (AML-191, AML-194, UCSD-AML1 and HNT-34) and three non-MECOM-r AMLs (MV4-11, OCI-AML3 and SET-2). Exploiting the mechanistic redundancy built in the library, we identified target-level sensitivities in MECOM-r AML cells and relative activity as compared to other AML subtypes.
A collection of 2480 mechanistically annotated dugs (MIPE v5.0) was used to screen four 3q26.2 rearranged AML cell lines and three non-3q26.2 rearranged AML cell lines. This library purposely exploits redundancy by including multiple inhibitors of key onco-targets, while simultaneously encompassing mechanistic diversity, targeting more than 800 distinct mechanisms of action. Briefly, cells were seeded in 5 uL of growth media using a Multidrop Combi dispenser into 1536 well white polystyrene tissue culture treated plates (Corning) at a density of 500cells/well. For each cell-line, for each of the 2480 drugs in MIPE v5.0 library, an 11-point dose curve was generated via a 1536 pin-tool. Plates were incubated for 48 hr at standard incubator conditions, covered by a stainless steel gasketed lid to prevent evaporation. Cell viability was determined by luminescence based, Cell Titer Glo assay (Promega). In detail, 3 uL of Cell Titer Glo were added to each well and plates were incubated at room temperature for 15 min with a stainless-steel lid in place. Luminescence readings were taken using a Viewlux (PerkinElmer) with a 2 s exposure time per plate. Compound dose-response curves were normalized to DMSO and empty well controls on each plate. Quantitative drug activity data from dose-response curves was determined utilizing area Under the Curve (AUC) and Z-transformed AUC (Z-AUC, a mean-centering transformation applied to each individual cell-line screened).
Potency is read from the fitted curve at half-maximal effect.

SMILES	Potency	viability (% of control)
CCOC(=O)[C@@H](N)Cc1ccc(-c2cc(O[C@H](c3ccc(Cl)cc3-n3ccc(C)n3)C(F)(F)F)nc(N)n2)cc1	23.5 µM (active)	–
Cc1ccc(C(=O)OCc2ccc([C@@H](CN)C(=O)Nc3ccc4cnccc4c3)cc2)c(C)c1	5.12 µM (active)	–
COc1nc(OCc2cccc(-c3ccccc3)c2C)ccc1CNCCNC(C)=O	26.3 µM (active)	–
COc1cc(C(=O)O)ccc1NC(=O)[C@@H]1N[C@@H](CC(C)(C)C)[C@](C#N)(c2ccc(Cl)cc2F)[C@H]1c1cccc(Cl)c1F	0.132 µM (active)	–
COc1cc([C@@H](CC(=O)O)c2ccc(C)c(CN3C[C@@H](C)Oc4ccccc4S3(=O)=O)c2)cc2nnn(C)c12	–	74.9% (inactive)
Cc1ccc(F)c(NC(=O)Nc2ccc(-c3cccc4[nH]nc(N)c34)cc2)c1	26.3 µM (active)	–
Cn1ncc(Cl)c1-c1cc(C(=O)N[C@H](CN)Cc2ccc(F)c(F)c2)sc1Cl	16.6 µM (active)	–
CC(=O)OCC(=O)[C@@]12OC(C)(C)O[C@@H]1C[C@H]1[C@@H]3C[C@H](F)C4=CC(=O)C=C[C@]4(C)[C@@]3(F)[C@@H](O)C[C@@]12C	–	96% (inactive)
C=CC(=O)Nc1cc2c(Nc3ccc(F)c(Cl)c3)ncnc2cc1C#CC(C)(C)N1CCN(C)CC1	3.72 µM (active)	–
C[C@H](O)[C@@H]1C(=O)N2C(C(=O)O)=C(S[C@@H]3CN[C@H](CNS(N)(=O)=O)C3)[C@@H](C)[C@@H]12	–	110% (inactive)
C=C1CCC[C@]2(C)C=C3OC(=O)C(C)=C3C[C@@H]12	–	106% (inactive)
CC(=O)Nc1ccc(O)cc1	–	101% (inactive)
CC(=O)c1cc2c(o1)C(=O)c1ccccc1C2=O	2.35 µM (active)	–
CCCCCCCCCCCCCCCCOCCCOP(=O)(O)COC(CO)Cn1ccc(N)nc1=O (stereo not given)	–	105% (inactive)
COc1cc(NS(C)(=O)=O)ccc1Nc1c2ccccc2nc2ccccc12	0.372 µM (active)	–
N#Cc1c(N(CC(=O)O)CC(=O)O)sc(C(=O)O)c1CC(=O)O	–	102% (inactive)
Cc1nc2cccc(N)c2c(=O)n1C1CCC(=O)NC1=O (stereo not given)	–	101% (inactive)
CC(C)(O)C1CCC(Nc2ccc3ncc(-c4cccc(C(F)(F)F)c4)n3n2)CC1 (stereo not given)	6.61 µM (active)	–
COc1cc(C(C)C)c2c(c1)S(=O)(=O)N(COc1cc(=O)n3cccc(OCCN4CCCCC4)c3n1)C2=O	20.9 µM (active)	–
COc1cc2c(Oc3ccc4[nH]c(C)cc4c3F)ccnc2cc1OCC1(N)CC1	10.5 µM (active)	–

SMILES	Potency	viability (% of control)
COC(=O)N[C@@H](C)CNc1nccc(-c2cn(C(C)C)nc2-c2cc(Cl)cc(NS(C)(=O)=O)c2F)n1	0.833 µM (active)	–
CCN(CC)CCCC[C@H](NC(=O)[C@H](CC(C)C)NC(=O)[C@H](C)NC(=O)[C@H](Cc1ccccc1)NC(=O)c1ccc(C(C)(C)C)cc1)C(=O)N[C@@H](CO)C(=O)OC ({Benzoyl(4-tBu)}-FAL[Lys(Et2)]S-OMe)	–	90.1% (inactive)
CC(C)(O)c1coc(S(=O)(=O)NC(=O)Nc2c3c(cc4c2CCC4)CCC3)c1	–	96.4% (inactive)
CC(=O)N1c2ccc(-c3ccc(C(=O)O)cc3)cc2[C@H](Nc2ccc(Cl)cc2)C[C@@H]1C	0.468 µM (active)	–
C[C@H]1COCCN1c1cc(C2(S(=O)(=O)C3CC3)CC2)nc(-c2ccc(NC(=S)NCCO)cc2)n1	0.105 µM (active)	–
COc1ccc(OC)c(-c2nnc3ccc(-c4ccc(OC)c(O[C@@H]5CCOC5)c4)nn23)c1	1.05 µM (active)	–
COc1cc2c(cc1O)CCN[C@]21CS[C@@H]2c3c(OC(C)=O)c(C)c4c(c3[C@H](COC1=O)N1[C@@H]2[C@H]2c3c(cc(C)c(OC)c3O)C[C@@H]([C@@H]1O)N2C)OCO4	0.0085 µM (active)	–
CCCCC(=O)OCC(=O)[C@]1(O)Cc2c(O)c3c(c(O)c2[C@@H](O[C@H]2C[C@H](NC(=O)C(F)(F)F)[C@H](O)[C@H](C)O2)C1)C(=O)c1c(OC)cccc1C3=O	1.86 µM (active)	–
O=C(C[C@@H]1C/C=C\CCC(=O)O[C@H](c2ccccc2)CNC1=O)NCc1ccc(Cl)cc1	–	113% (inactive)
O=C(NO)c1ccc(C2=Nc3ccccc3Oc3ccccc32)cc1	3.72 µM (active)	–
C=C1C(=O)O[C@H]2C[C@H](C)C(/C=C/C(C)=O)=CC[C@H]12	3.32 µM (active)	–
C[C@@H](Oc1ccc2[nH]nc(/C=C/c3cnn(CCO)c3)c2c1)c1c(Cl)cncc1Cl	0.662 µM (active)	–
C[C@]1(C(=O)N(CCCC(=O)O)Cc2cccc(Cl)c2)CCN1C(=O)c1csc2ccccc12	–	100% (inactive)
O=C(CCCCCCNC(=O)c1cnc(N(c2ccccc2)c2ccccc2Cl)nc1)NO	9.34 µM (active)	–
CC(/C=C/[C@@H]1C[C@]1(C)c1ccc2c(c1)C(C)(C)CCC2(C)C)=C\C(=O)O	18.6 µM (active)	–
Nc1ccc(C(=O)c2cc3c(ccc4ccccc43)[nH]2)cc1	2.41 µM (active)	–
CC1(C)O[C@@H]2C[C@H]3[C@@H]4CCC5=CC(=O)C=C[C@]5(C)[C@H]4[C@@H](O)C[C@]3(C)[C@]2(C(=O)CO)O1	–	84.4% (inactive)
C=CCNc1c(O)cc2c(O)c1C[C@@H](C)C[C@H](OC)[C@H](O)[C@@H](C)/C=C(/C)[C@H](OC(N)=O)[C@@H](OC)/C=C\C=C(\C)C(=O)N2	4.17 µM (active)	–
CN1CCN(c2ccc3nc(-c4cc(C(C)(C)C)c(OCCCC(=O)NCCCN=[N+]=[N-])c(C(C)(C)C)c4)[nH]c3c2)CC1	9.34 µM (active)	–
COc1ccc(N2C(=O)N(c3c(C)cccc3Cl)Cc3cnc(Nc4ccc(C5CCN(C)CC5)cc4OC)nc32)nc1	1.66 µM (active)	–
